Consider nine molecules from the supplement of paper PMC7366291.

Structures are written as SMILES. Counter-ions that a name gives are not always drawn. ± gives the standard deviation or the standard deviation of the averaged measurements.

What all share (conditions): 25 µM; exposure: 24-48 hpf
In assay [1] the test system is Danio rerio Tg(wt1b:EGFP) embryo, pronephros. The assay can be described thus: glomerular separation, fold change vs DMSO control; higher = glomeruli further apart (abnormal). A digest of the protocol: (§1)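 Every feature is expressed as a fold change relative to the averaged DMSO-treated embryos of the same day. The exposure ran from 24 to 48 hpf at 28.5°C, with dechorionated Tg(wt1b:EGFP) zebrafish embryos in HEPES-buffered E3 containing 0.003% PTU, 0.5% DMSO and 25 μM compound. Dorsal pronephros images taken in agarose-filled 96-well plates were reduced to maximum projections, on which 16 reference points were set by hand in Fiji for a macro to compute distances and angles. Values more than 2 SD from the feature mean were not used.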

The test system is the same in assay [2]. The assay can be described thus: glomerular width (mean of left and right), fold change vs DMSO control; higher = wider glomerulus. A digest of the protocol:
as §1

The test system is the same in assay [3]. The assay can be described thus: fraction of imaged embryos annotated as normal kidney; higher = less nephrotoxic; extreme values may be limits of the assay. A digest of the protocol: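 Dechorionated Tg(wt1b:EGFP) zebrafish embryos were incubated with 25 μM compound in 0.5% DMSO, 5 mM HEPES-buffered E3 and 0.003% PTU from 24 to 48 hpf at 28.5°C. Pronephroi were then imaged by widefield fluorescence, and the fraction of embryos per treatment assigned by hand to the normal-kidney category is given.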

Assay [4] has the same test system. Briefly: pronephric angle neck segment to proximal convoluted tubule (mean of left and right), fold change vs DMSO control; higher = larger pronephric angle. A digest of the protocol: as §1

Regarding `CO[C@]12C[C@@H](COC(=O)c3cncc(Br)c3)CN(C)[C@@H]1Cc1cn(C)c3cccc2c13` [Nicergoline], in assay [1], the glomerular separation was 1.02 ± 0.39. This molecule also registered a glomerular width in assay [2] of 1.02 ± 0.037. In assay [3], the “fraction of imaged embryos annotated as normal kidney” value (“fraction of imaged embryos annotated” below) came out at 1. For the same molecule, the “pronephric angle neck segment” value in assay [4] came to 0.966 ± 0.028.

Regarding `CNCC(O)c1ccc(O)cc1` (racemic) [(+,-)-Synephrine], in assay [1], the glomerular separation was found to be 1.01 ± 0.41. Moreover, in assay [2], the glomerular width came out at 0.959 ± 0.015. In addition, the “fraction of imaged embryos annotated” value in assay [3] is 0.833. Also, the “pronephric angle neck segment” value in assay [4] is 1.017 ± 0.0012.

With `C=C1C[C@@H]2[C@H](CC[C@]3(C)C(=O)CC[C@@H]23)[C@@]2(C)C=CC(=O)C=C12` [Exemestane], the glomerular separation in assay [1] came to 0.893 ± 0.38. This molecule also registered a glomerular width in assay [2] of 0.932 ± 0.065. Besides, the “fraction of imaged embryos annotated” value in assay [3] worked out at 0.727. In addition, the “pronephric angle neck segment” value in assay [4] came to 1.25 ± 0.036.

In assay [1], `CC(N)C(O)c1ccccc1` (stereo unspecified) [Phenylpropanolamine hydrochloride] showed a glomerular separation of 0.921 ± 0.29. The glomerular width in assay [2] turned out to be 0.982 ± 0.054. Also, in assay [3], the “fraction of imaged embryos annotated” value was determined as 0.917. Moreover, in assay [4], the “pronephric angle neck segment” value amounted to 1.07 ± 0.027.

With `CC(=O)OC1CN2CCC1CC2` (stereo unspecified) [Aceclidine Hydrochloride], in assay [1], the glomerular separation was determined as 0.978 ± 0.38. The same molecule came in with a glomerular width in assay [2] of 1.053 ± 0.01. Further, the “fraction of imaged embryos annotated” value in assay [3] amounted to 0.917. Moreover, the “pronephric angle neck segment” value in assay [4] came out at 0.99 ± 0.044.

Molecule `C[C@]12CCC(=O)C=C1C=C[C@@H]1[C@@H]2CC[C@@]2(C)[C@H]1CC[C@@]2(O)CCC(=O)O` [Canrenoic acid potassium salt] gave a glomerular separation in assay [1] of 1.07 ± 0.36. Also, in assay [2], the glomerular width turned out to be 1.03 ± 0.033. Besides, the “fraction of imaged embryos annotated” value in assay [3] amounted to 0.455. The “pronephric angle neck segment” value in assay [4] stood at 0.97 ± 0.046.

Molecule `CC(C)[N+](C)(CCC(C(N)=O)(c1ccccc1)c1ccccc1)C(C)C` [Isopropamide iodide] returned a glomerular separation in assay [1] of 0.996 ± 0.45. The molecule also registered a glomerular width in assay [2] of 1.0283 ± 0.001. The “fraction of imaged embryos annotated” value in assay [3] came out at 0.818. Moreover, in assay [4], the “pronephric angle neck segment” value turned out to be 0.983 ± 0.025.

As to `CC1OC(OC2/C=C/C=C/C=C/C=C/CC/C=C/C=C/[C@H](C)[C@@H](O)[C@@H](C)[C@H](C)OC(=O)CC(O)CC(O)CC(O)CCC(O)C(O)C[C@]3(O)CC(O)C(C(=O)O)C(C2)O3)C(O)C(N)C1O` (stereo partly specified) [Nystatine], in assay [1], the glomerular separation was found to be 0.778 ± 0.16. Besides, the glomerular width in assay [2] is 0.994 ± 0.05. Besides, the “fraction of imaged embryos annotated” value in assay [3] amounted to 1. In assay [4], the “pronephric angle neck segment” value is 1.05 ± 0.053.

On to `Fc1ccc(C(OCCN2CCN(CCCc3ccccc3)CC2)c2ccc(F)cc2)cc1`, for which the glomerular separation in assay [1] was 5.45 ± 2.3. The same molecule registered a glomerular width in assay [2] of 0.737 ± 0.028. In addition, the “fraction of imaged embryos annotated” value in assay [3] was determined as 0. Moreover, the “pronephric angle neck segment” value in assay [4] turned out to be 1.02 ± 0.097.
